About 2,100 (3.2%) of roughly 65,000 compounds showed an effect of 50% or more. The median lay at about -52%. Many of the other results were omitted from the sample, so strong results are more common in it than they were.

The assay deals with Plasmodium falciparum. Nature of the assay: Screen against P. falciparum Asexual Blood Stage (ABS), at 5uM. The format is functional, Dd2. The conditions noted are these: tested at 5 uM.
`Cc1cc2n(n1)CC(CNC1CCN(Cc3ccncc3)CC1)CN2` (stereo unspecified): the INHIBITION was -0.937%.
As for `CN1CCCCC1c1ncc2c(n1)CCN(Cc1ccccc1Cl)C2` (stereo unspecified), the INHIBITION was 41.5%.
Consider `COCCO[C@@H]1CCN(Cc2csc(C)n2)[C@H]1Cc1ccccc1`, for which the INHIBITION stood at 65.8%.
Under `Nc1ncccc1C(=O)NCc1cccc(Br)c1` stands -72%; under `CN(Cc1cn2ccccc2c1C#N)C1CCCN(c2cccnn2)C1` (stereo unspecified), -92.9%; under `CC(C)NC(=O)c1sc2ccccc2c1C1CCC(CN)CC1` (stereo unspecified), 0.324%.
As for `Cc1cc(C)nc(N2CCCC(c3nccn3CCCN(C)C)C2)c1` (stereo unspecified), the INHIBITION amounted to 51.7%.
Turning to `Cc1ccc(-c2c(C(=O)NC3CCN(C)CC3)csc2C)cc1`, the INHIBITION stood at 61.9%.
For `NCc1ccccc1Sc1ccc(O)cc1`, the INHIBITION came out at 56.7%.
`CN(C(=O)Nc1ccccn1)C1CCCN(c2ccccc2)C1=O` (stereo unspecified): the INHIBITION is on record as 13.9%.
On to `O=C(NC1CCC1)C1=NOC2(CCN(Cc3ccc(F)cc3)C2)C1` (stereo unspecified), for which the INHIBITION came out at -11.6%.
`Clc1cc(CN2CCCC(Cn3cncn3)C2)c2ncccc2c1` (stereo unspecified): the INHIBITION is recorded as 39.2%.
Under `c1ccc(-c2noc(CCNC3CCOC4(CCOCC4)C3)n2)nc1` (stereo unspecified) stands -80.1%; under `CO[C@H]1CN(C(=O)c2cn3cc(C)ccc3n2)CC[C@@]12CCCO2`, -142%.
As to `CCN(CC)C(=O)CN1CCC2(C=Cc3cc(Cl)c(C)cc3O2)CC1`, the INHIBITION was 49.3%.
As to `c1ccc(CN2CCC3(COCc4cnc(NCC5CC5)nc43)C2)cc1` (stereo unspecified), the INHIBITION came to 50.2%.
On to `Cc1ccccc1NC(=O)N1CCN(Cc2noc(C3CC3)n2)CC1`, for which the INHIBITION is on record as -69.4%.
Under `CCOC(=O)C1CCN(C(=O)CN2CCCC2c2ccccc2C)CC1` (stereo unspecified) stands 28.2%; under `Cc1ccc(CN2Cc3ccccc3OC3(CCC(CO)CC3)C2)s1` (stereo unspecified), -106%.
On to `Cc1cc(CN2CCCC2Cn2cncn2)no1` (stereo unspecified), for which the INHIBITION is listed as -174%.
For the molecule `Cc1nc(NCc2ccccn2)c2c(n1)c(C)nn2C`, the INHIBITION was found to be -26.7%.
As for `CN1CC2(CCN(c3nc(N)nc4c3CCNC4)CC2)OC1=O`, the INHIBITION is recorded as -71.4%.
For `CCN1CCC2(C1)CN(S(=O)(=O)c1cn(C)cn1)C2`, the INHIBITION is -42.2%.
Turning to `O=C(NCCn1ccnc1)N1CCCC1c1ccc2c(c1)OCCO2` (stereo unspecified), the INHIBITION amounted to 51.2%.
`Cc1ccc(CN2CC[C@H]3[C@H](CC(Cn4cccn4)N3C)C2)s1` (stereo partly specified): the INHIBITION was 62.7%.
On to `CC(C)(C)n1cc(CNc2ccc(CNS(C)(=O)=O)cc2)cn1`, for which the INHIBITION was -25.8%.
`C[C@@H]1CN(C2(C(=O)N3CCSCC3)Cc3ccccc3C2)C[C@H](C)O1`: the INHIBITION is recorded as -238%.
Take `CCN(Cc1cc(Cl)ccc1OC)Cc1ncnn1CC`: the INHIBITION worked out at -33.4%.
In the case of `O=C1CCCN1Cc1ncn2c1CN(C(=O)N1CCCC1)CCC2`, the INHIBITION is -29.5%.
Under `OCc1cc2ccccc2nc1N1CCCCC1` stands -56.3%; under `CC(=O)NCC(=O)N1CCn2cc(CN3CCCCC3)nc2C1`, -144%; under `CCc1cnc(N)nc1NCCCn1nc(C)nc1C`, -44.2%.
As for `Cc1ccc(-c2cn[nH]c2C2CCCN(c3cnccn3)C2)cc1` (stereo unspecified), the INHIBITION is reported as -28%.
Under `CC(C)CNC(=O)CC1(Cn2cnnn2)CCCCC1` stands -92.1%.
As for `O=C(CCN1CCCC1c1cccs1)N1CCc2sccc2C1` (stereo unspecified), the INHIBITION was found to be 50.8%.
For the molecule `CCc1nc(C2CCCN2Cc2nc(C(C)(C)C)no2)no1` (stereo unspecified), the INHIBITION is reported as -105%.
On to `Cc1ccc(C(C)NC(=O)N2CCCN(CC(F)F)CC2)s1` (stereo unspecified), for which the INHIBITION is listed as -73.5%.
Under `COC[C@H]1CCC[C@]12CN(CCc1ccccc1)CCO2` stands -30.9%; under `Cn1cnc2c1CCN(Cc1csc(-c3ccccc3)n1)C2`, -10.7%; under `COc1c(CNCc2ccccc2Cn2cncn2)c(C)nn1C`, 3.03%.
In the case of `O=C(NCc1cc[nH]n1)NCC(c1ccc(F)cc1)N1CCOCC1` (stereo unspecified) it was -39%.
As to `CN1CCN(C[C@@H]2OC[C@H]3CN(CCc4ccccc4)CC[C@H]32)CC1`, the INHIBITION was 66.1%.
Take `c1nc(CCNc2nc(C3CC3)nc3c2CCNCC3)c[nH]1`: the INHIBITION is recorded as -79.3%.
As to `O=C(COc1coc(CN2CCSCC2)cc1=O)c1ccccc1`, the INHIBITION is -95.1%.
`Cc1cnc2n(c1=O)CC(C(=O)NCc1ccccc1Cl)CS2` (stereo unspecified): the INHIBITION was determined as -88.7%.
Regarding `OCC1(O)CCCN(Cc2ccccc2OCCc2ccccc2)CC1` (stereo unspecified), the INHIBITION turned out to be 65.1%.
In the case of `N#Cc1cccc(S(=O)(=O)N2CCCCC2CCN2CCCC2)c1` (stereo unspecified), the INHIBITION is recorded as -4%.
On to `CC(=O)N(Cc1ncc(C(C)C)o1)C1CCN(Cc2nccn2C)C1` (stereo unspecified), for which the INHIBITION is recorded as -176%.
In the case of `CN1CCOC(CNCc2csc(C3CCCCC3)n2)C1` (stereo unspecified), the INHIBITION was 58.6%.
`CCOCC1CN(C(=O)C2CCOCC2)Cc2cnn(C)c21` (stereo unspecified): the INHIBITION came to -57.8%.
For `O=C(NCCNC(=O)c1ccc(Br)cc1)c1ccc(O)cc1`, the INHIBITION was 30.3%.
Regarding `COC(=O)c1cc(OCC2CCC2)cc(C(=O)N[C@@H](C)CO)c1`, the INHIBITION is -90%.
Regarding `CC(C)n1nc(CN(C)C)c2c1CN(CC1CC1)CC2`, the INHIBITION is given as -87.1%.
For the molecule `COc1ncccc1CNCc1c(C(C)C)nn(C)c1N(C)C`, the INHIBITION was 11%.
As for `Cn1nc(C2CCCN(Cc3ccc(F)c(F)c3)C2)c2nccnc21` (stereo unspecified), the INHIBITION is recorded as 23.4%.
In the case of `O=C1Nc2ccccc2C1C1CCN(C(=O)C2CC2)CC1` (stereo unspecified) it was -87.8%; in that of `CCN1CCN(S(=O)(=O)c2cc(C)c(Cl)cc2C)CC1`, 19.7%; in that of `Cn1cc(CN2C[C@@H]3COC[C@]3(COCC3CC3)C2)cn1`, -11.4%.
In the case of `CCOC(=O)c1ccc(S(=O)(=O)NCc2cccnc2N(C)C)cc1` it was 54.1%; in that of `COc1cccc(OCCNS(=O)(=O)Cc2ccccc2)c1`, -91.8%; in that of `CCOC(=O)c1nc(COc2ccc(CC(N)=O)cc2)no1`, -26%.
In the case of `N#Cc1ccc(N2CCCC3(CCN(c4cncnc4)C3=O)C2)nc1` (stereo unspecified), the INHIBITION is given as -38.5%.
Turning to `CC(=O)N1CCCC1c1cc(N2CCN(CC(C)(C)C)CC2)cc(C)n1` (stereo unspecified), the INHIBITION was -126%.
As for `c1ccc(Cn2cccn2)c(CN2CCCCC2CCn2ccnc2)c1` (stereo unspecified), the INHIBITION was determined as 64.4%.
Under `COC(=O)COc1cc(NCc2c(C)noc2C)c(Cl)cc1C` stands -49.6%.
On to `O=C(Cc1ccccc1)NCCNCc1cccc(O)c1`, for which the INHIBITION was 6.4%.

These data come from ChEMBL document CHEMBL4513216, “Probing the Open Global Health Chemical Diversity Library for Multistage-Active Starting Points for Next-Generation Antimalarials” (ACS Infect Dis, 2020).
